Consider 39 compounds from PubChem BioAssay (NCI).

The panel holds about 83,000 compounds, 20% with a hit somewhere; the sample as a whole holds those more often.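 Each cell line was grown in a 96-well plate and treated with one concentration of compound for 48 hours. Values below 10 were considered active.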 A number with no mark means an inactive call. Activity calls are given as the source filed them.

One test concerns PC-3 prostate. Put plainly: NCI-60 one-dose screen, 48 h (100 = growth as untreated, 0 = no growth, -100 = all killed). The conditions noted are these: 10 µM.
Take `O=S(=O)(NCCCNc1nccc(-c2c(-c3ccc(F)cc3)nc3sccn23)n1)c1ccc2ccccc2c1`: the growth was 35.5%.
With `O=C(Nc1cccc(-n2cc(-c3ccncc3)c(-c3ccc(O)c(Cl)c3)n2)c1)c1ccc(Cl)c(Cl)c1`, the growth is 37.9%.
Same read-out and setting: the result for `Cc1ccc(C)c(C(O)(c2cc(C)ccc2C)C2(O)CCCCC2)c1` reads 86.8%; that for `O=C(/C=C/c1cc2ccccc2[nH]c1=O)c1ccc2c(c1)OCO2`, 77.5%.
In the case of `O=C(Nc1cccc(-n2cc(-c3ccncc3)c(-c3ccc(O)c(Cl)c3)n2)c1)Nc1ccc(Cl)c(Cl)c1`, the growth is -7.87% (active).
Still for that read-out and setting: then `O=C(Nc1ccc(OS(=O)(=O)c2ccccc2)cc1)C12CC3CC(CC(C3)C1)C2`, with 23.6%.
On the same count and under the same terms, then `COc1ccc(-c2nn(-c3cccc(NC(=O)Nc4ccc(Cl)c(C(F)(F)F)c4)c3)cc2-c2ccncc2)cc1Cl`, with 2.84% (active).
For the compound `COc1ccc(-c2nn(-c3cccc(NC(=O)c4ccc(Cl)c(Cl)c4)c3)cc2-c2ccncc2)cc1Cl`, the growth is 48.6%.
For `CCOC(=O)CCC(NC(=O)c1ccc(N)cc1)C(=O)OCC` (stereo not drawn), the growth was 89.8%.
Turning to `O=C(Nc1ccccc1)Nc1cccc(-n2cc(-c3ccncc3)c(-c3ccc(O)c(Cl)c3)n2)c1`, the growth is 31.3%.
In the case of `O=S(=O)(NCCNc1nccc(-c2c(-c3ccc(F)cc3)nc3sccn23)n1)c1ccc2ccccc2c1`, the growth is 73.4%.
Turning to `O=C(Nc1cccc(-n2cc(-c3ccncc3)c(-c3ccc(O)c(Cl)c3)n2)c1)c1cc(C(F)(F)F)cc(C(F)(F)F)c1`, the growth is 24.2%.
On to `O=C(N/N=C/c1cc2ccccc2c2ccccc12)c1cc(O)c(O)c(O)c1`, for which the growth was 52.3%.
For `COc1ccc(-c2nn(-c3cccc(NC(=O)c4cc(C(F)(F)F)cc(C(F)(F)F)c4)c3)cc2-c2ccncc2)cc1Cl`, the growth was 40.7%.
Turning to `O=S(=O)(NCCCNc1nccc(-c2c(-c3ccc(F)cc3)nc3sccn23)n1)c1ccc(F)cc1`, the growth was 32.3%.
`COc1ccc(-c2nn(-c3cccc(NC(=O)c4ccc(N5CCOCC5)c(C(F)(F)F)c4)c3)cc2-c2ccncc2)cc1Cl`: the growth was 42.7%.
Regarding `CCCCCCN1CCN(Cc2ccc(N(CC)CC)cc2)C(=O)C1=O`, the growth was 13.5%.
For the compound `COc1ccc(Oc2nc(NC3CCCC3)nc(Sc3ccc(OC)cc3)n2)cc1`, the growth is 43%.
Consider `COc1ccc(-c2nn(-c3cccc(NC(=O)Nc4cccc(C(F)(F)F)c4)c3)cc2-c2ccncc2)cc1Cl`, for which the growth was 3.59% (active).
`COc1ccc(-c2nn(-c3cccc(NC(=O)Nc4ccccc4)c3)cc2-c2ccncc2)cc1Cl`: the growth is 8.81% (active).
For `CCOC(=O)c1ccoc1`, the growth was 99.7%.
`COc1ccc(/C=C/C(C)=N/OCC(=O)O)cc1`: the growth was 94.4%.
On the same count and under the same terms, the result for `CN(C)Cc1cn(-c2ncc(-c3ccc(C(F)(F)F)cc3)c(NC3CCCCCC3)n2)nn1` reads 77.5%.
Same read-out and setting: the result for `COc1cccc(C(=O)Nc2ccc(CN3CCc4nc5cc(OC)c(OC)cc5cc43)cc2)c1` reads 21.7%; that for `O=[N+]([O-])c1cccc(-c2ncc(-c3ccc(Cl)cc3Cl)[nH]2)c1`, -82.6% (active).
With `CCN(CC)CCSCCN(CC)CC`, the growth is 96.5%.
In the case of `COc1ccc([N+](=O)[O-])c(C(=O)O)c1`, the growth was 99.8%.
For `CNc1ncc(-c2ccc(C(F)(F)F)cc2)c(NC2CCCCCC2)n1`, the growth was 61.8%.
Take `CN(C)c1ccc(/C=C/C=N/NC(=O)c2cc(O)c(O)c(O)c2)cc1`: the growth was 85.8%.
As to `O=C(Nc1cccc(-n2cc(-c3ccncc3)c(-c3ccc(O)c(Cl)c3)n2)c1)c1ccc(N2CCOCC2)c(C(F)(F)F)c1`, the growth was 24.4%.
Turning to `Cc1ccc(CC#N)cc1C`, the growth was 164%.
Take `O=c1oc2cc(OS(=O)(=O)c3ccccc3)ccc2c2c1CCCCC2`: the growth was 29.5%.
Regarding `CCOC(=O)C(NC(=O)C(Cl)Cl)C(O)c1ccccc1` (stereo not drawn), the growth is -0.104% (active).
Same read-out and setting: the result for `C/C(N)=C(\C#N)C(=O)c1ccccc1` reads 98.2%.
The same measure, in the same setting: the result for `Nc1ncnc2[nH]c(=O)[nH]c12` reads 201%.
Still for that read-out and setting: then `COc1ccc(-c2nn(-c3cccc(NC(=O)c4cccc(C(F)(F)F)c4)c3)cc2-c2ccncc2)cc1Cl`, with 14%; and `O=C1CC[C@@H]2CCCC[C@@H]2C1`, with 85.3%.
Consider `Cc1ccc(S(=O)(=O)OCCN(CCOS(=O)(=O)c2ccc(C)cc2)c2c[nH]c(=O)[nH]c2=O)cc1`, for which the growth was 94.6%.
In the case of `FC(F)(F)c1ccc(-c2cnc(-n3cc(COCCN4CCCCC4)nn3)nc2NC2CCCCCC2)cc1`, the growth was 7.37% (active).

In another test the test system is SK-MEL-5 melanoma. The test is described as above. The conditions noted are these: 10 µM.
Turning to `O=S(=O)(NCCCNc1nccc(-c2c(-c3ccc(F)cc3)nc3sccn23)n1)c1ccc2ccccc2c1`, the growth is 43.4%.
With `O=C(Nc1cccc(-n2cc(-c3ccncc3)c(-c3ccc(O)c(Cl)c3)n2)c1)c1ccc(Cl)c(Cl)c1`, the growth is 48.1%.
As for `Cc1ccc(C)c(C(O)(c2cc(C)ccc2C)C2(O)CCCCC2)c1`, the growth was 99.4%.
With `O=C(/C=C/c1cc2ccccc2[nH]c1=O)c1ccc2c(c1)OCO2`, the growth is 96%.
With `O=C(Nc1cccc(-n2cc(-c3ccncc3)c(-c3ccc(O)c(Cl)c3)n2)c1)Nc1ccc(Cl)c(Cl)c1`, the growth was -47% (active).
Regarding `O=C(Nc1ccc(OS(=O)(=O)c2ccccc2)cc1)C12CC3CC(CC(C3)C1)C2`, the growth was 32%.
Turning to `COc1ccc(-c2nn(-c3cccc(NC(=O)Nc4ccc(Cl)c(C(F)(F)F)c4)c3)cc2-c2ccncc2)cc1Cl`, the growth was 14.7%.
In the case of `COc1ccc(-c2nn(-c3cccc(NC(=O)c4ccc(Cl)c(Cl)c4)c3)cc2-c2ccncc2)cc1Cl`, the growth is 78.8%.
`CCOC(=O)CCC(NC(=O)c1ccc(N)cc1)C(=O)OCC` (stereo not drawn): the growth was 105%.
In the case of `O=C(Nc1ccccc1)Nc1cccc(-n2cc(-c3ccncc3)c(-c3ccc(O)c(Cl)c3)n2)c1`, the growth is 42.8%.
Same read-out and setting: then `O=S(=O)(NCCNc1nccc(-c2c(-c3ccc(F)cc3)nc3sccn23)n1)c1ccc2ccccc2c1`, with 69.2%; and `O=C(Nc1cccc(-n2cc(-c3ccncc3)c(-c3ccc(O)c(Cl)c3)n2)c1)c1cc(C(F)(F)F)cc(C(F)(F)F)c1`, with 56.4%.
As to `O=C(N/N=C/c1cc2ccccc2c2ccccc12)c1cc(O)c(O)c(O)c1`, the growth was 52.9%.
Turning to `COc1ccc(-c2nn(-c3cccc(NC(=O)c4cc(C(F)(F)F)cc(C(F)(F)F)c4)c3)cc2-c2ccncc2)cc1Cl`, the growth is 62.9%.
As for `O=S(=O)(NCCCNc1nccc(-c2c(-c3ccc(F)cc3)nc3sccn23)n1)c1ccc(F)cc1`, the growth is 31.6%.
For `COc1ccc(-c2nn(-c3cccc(NC(=O)c4ccc(N5CCOCC5)c(C(F)(F)F)c4)c3)cc2-c2ccncc2)cc1Cl`, the growth is 68.2%.
The same measure, in the same setting: the result for `CCCCCCN1CCN(Cc2ccc(N(CC)CC)cc2)C(=O)C1=O` reads 21.4%.
`COc1ccc(Oc2nc(NC3CCCC3)nc(Sc3ccc(OC)cc3)n2)cc1`: the growth was 45.7%.
For the compound `COc1ccc(-c2nn(-c3cccc(NC(=O)Nc4cccc(C(F)(F)F)c4)c3)cc2-c2ccncc2)cc1Cl`, the growth was 2.68% (active).
In the case of `COc1ccc(-c2nn(-c3cccc(NC(=O)Nc4ccccc4)c3)cc2-c2ccncc2)cc1Cl`, the growth was 42.1%.
As for `CCOC(=O)c1ccoc1`, the growth was 99.6%.
As for `COc1ccc(/C=C/C(C)=N/OCC(=O)O)cc1`, the growth is 101%.
In the case of `CN(C)Cc1cn(-c2ncc(-c3ccc(C(F)(F)F)cc3)c(NC3CCCCCC3)n2)nn1`, the growth was 80.6%.
The same measure, in the same setting: the result for `COc1cccc(C(=O)Nc2ccc(CN3CCc4nc5cc(OC)c(OC)cc5cc43)cc2)c1` reads 50.1%; that for `O=[N+]([O-])c1cccc(-c2ncc(-c3ccc(Cl)cc3Cl)[nH]2)c1`, 94.7%.
Turning to `CCN(CC)CCSCCN(CC)CC`, the growth is 99.6%.
Regarding `COc1ccc([N+](=O)[O-])c(C(=O)O)c1`, the growth was 98.5%.
On to `CNc1ncc(-c2ccc(C(F)(F)F)cc2)c(NC2CCCCCC2)n1`, for which the growth is 74.8%.
Take `CN(C)c1ccc(/C=C/C=N/NC(=O)c2cc(O)c(O)c(O)c2)cc1`: the growth was 92.9%.
Turning to `O=C(Nc1cccc(-n2cc(-c3ccncc3)c(-c3ccc(O)c(Cl)c3)n2)c1)c1ccc(N2CCOCC2)c(C(F)(F)F)c1`, the growth is 40.9%.
On to `Cc1ccc(CC#N)cc1C`, for which the growth was 99.3%.
Turning to `O=c1oc2cc(OS(=O)(=O)c3ccccc3)ccc2c2c1CCCCC2`, the growth was 26%.
Same read-out and setting: then `CCOC(=O)C(NC(=O)C(Cl)Cl)C(O)c1ccccc1` (stereo not drawn), with 91.4%.
Still for that read-out and setting: then `C/C(N)=C(\C#N)C(=O)c1ccccc1`, with 99.5%; and `Nc1ncnc2[nH]c(=O)[nH]c12`, with 100%; and `COc1ccc(-c2nn(-c3cccc(NC(=O)c4cccc(C(F)(F)F)c4)c3)cc2-c2ccncc2)cc1Cl`, with 23.7%.
As to `O=C1CC[C@@H]2CCCC[C@@H]2C1`, the growth is 110%.
The same measure, in the same setting: then `Cc1ccc(S(=O)(=O)OCCN(CCOS(=O)(=O)c2ccc(C)cc2)c2c[nH]c(=O)[nH]c2=O)cc1`, with 101%; and `FC(F)(F)c1ccc(-c2cnc(-n3cc(COCCN4CCCCC4)nn3)nc2NC2CCCCCC2)cc1`, with -91% (active).
